Results published in PubChem BioAssay (NCI).
The panel holds about 83,000 compounds, 20% with a hit somewhere; the sample as a whole holds those more often.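 Growth was measured after 48 h exposure to one concentration of compound in 96-well plates. Values under 10 count as active.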 Unmarked numbers belong to inactive results. Calls of active or inactive are those of the source.

What was measured:
Test in all cases: NCI-60 one-dose screen, 48 h (100 = growth as untreated, 0 = no growth, -100 = all killed)
K-562 leukemia = conditions: 10 µM unless noted
MALME-3M melanoma = conditions: 10 µM unless noted
MDA-MB-231 breast = conditions: 10 µM unless noted
RXF 393 renal = conditions: 10 µM unless noted
SF-268 CNS = conditions: 10 µM unless noted
SF-295 CNS = conditions: 10 µM unless noted
SF-539 CNS = conditions: 10 µM unless noted
UACC-257 melanoma = conditions: 10 µM unless noted
M14 melanoma = conditions: 10 µM unless noted
HCT-15 colon = conditions: 10 µM unless noted
HT29 colon = conditions: 10 µM unless noted
SNB-75 CNS = conditions: 10 µM unless noted
SNB-19 CNS = conditions: 10 µM unless noted
U251 CNS = conditions: 10 µM unless noted
PC-3 prostate = conditions: 10 µM unless noted
SK-MEL-5 melanoma = conditions: 10 µM unless noted
UACC-62 melanoma = conditions: 10 µM unless noted
LOX IMVI melanoma = conditions: 10 µM unless noted
SK-MEL-28 melanoma = conditions: 10 µM
SK-MEL-2 melanoma = conditions: 10 µM unless noted

Row | SMILES | growth (K-562 leukemia) | growth (MALME-3M melanoma) | growth (MDA-MB-231 breast) | growth (RXF 393 renal) | growth (SF-268 CNS) [%] | growth (SF-295 CNS) | growth (SF-539 CNS) | growth (UACC-257 melanoma) | growth (M14 melanoma) | growth (HCT-15 colon) | growth (HT29 colon) | growth (SNB-75 CNS) | growth (SNB-19 CNS) [%] | growth (U251 CNS) | growth (PC-3 prostate) | growth (SK-MEL-5 melanoma) | growth (UACC-62 melanoma) | growth (LOX IMVI melanoma) | growth (SK-MEL-28 melanoma) [%] | growth (SK-MEL-2 melanoma)
1 | O=C1Nc2ccccc2/C1=C/c1cccs1 | 114% | 93.6% | 94.5% | 97.9% | 94.1 | 101% | 86.7% | 100% | 97.3% | 78.8% | 110% | 103% | 83.2 | 83.2% | 92.3% | 85.9% | 85.9% | 93% | 102 | 110%
2 | COc1ccc(/C=C/C(=O)c2c(C)nc3ccccc3c2/C=C/c2ccccc2)c(OC)c1 | 69.6% | 106% | 68.9% | 89.6% | 80.7 | 90.9% | 100% | 104% | 97.3% | 72.2% | 62.9% | 81.5% | 92.9 | 90% | 75.9% | 85.7% | 62.1% | 83.8% | 108 | 95.9%
3 | O=C(c1nc2ccccc2[nH]1)C1C(c2cccc([N+](=O)[O-])c2)C2CC3CCCCC3N2[C@@]12C(=O)Nc1cc(Cl)ccc12 (stereo not given in full) | 24.2% | 29.3% | 18.6% | -52.5% (active) | 39.9 | 24.8% | 48.4% | 43.5% | 21.5% | 20.9% | 13.5% | 15.1% | 39.1 | 32.4% | 19.6% | 45.4% | 33.5% | 19.7% | 55.3 | 41.4%
4 | COc1cc2nc(NC3CCC3)nc(NC3CCN(C(C)C)CC3)c2cc1OC | 0.162% (active) | -4.44% (active) | -2.38% (active) | -16.9% (active) | 77.9 | 96.6% | 5.1% (active) | -59.9% (active) | -65.8% (active) | 67.7% | 14.5% | 46.8% | 91 | 21.5% | 58.9% | 14.5% | 83.5% | 42.9% | 38.1 | 91.5%
5 | O=c1oc2ccc(F)cc2c(=O)n1-c1ccc(I)cc1F | 7.88% (active) | -22.1% (active) | -25.4% (active) | -1.5% (active) | 12.2 | -40% (active) | 3.66% (active) | -14.8% (active) | 3.58% (active) | 5.2% (active) | 46.2% | -15.3% (active) | 15.6 | 0.481% (active) | -2.68% (active) | -84.1% (active) | -16.4% (active) | 10.7% | 12.3 | -19.7% (active)
6 | CCOC(=O)c1sc(-c2ccc(OS(=O)(=O)C[C@]34CCC(CC3=O)C4(C)C)c(C=O)c2)nc1C | 7.5% (active) | 38.1% | 19.7% | 52.9% | 15 | 26.2% | 43.2% | 4.31% (active) | 3.97% (active) | 5.75% (active) | 6.26% (active) | -2.85% (active) | 18 | -9.73% (active) | 25.8% | 16.8% | 25% | -32.1% (active) | 52.6 | 12.8%
7 | Cc1nc(Nc2cn[nH]c2C(=O)Nc2ccc(CN3CCN(C)CC3)cc2)c2ccsc2n1 | 72.2% | 132% | 82.4% | 61.7% | 88.2 | 118% | 78.4% | 98.3% | 98.9% | 81% | 66.1% | 37.7% | 107 | 92.8% | 69.8% | 90.3% | 93.9% | 72.8% | 107 | 111%
8 | c1ccc2cc3c(Nc4ccc(N5CCOCC5)cc4)ccnc3cc2c1 | 72.7% | 98.1% | 91.3% | 92% | 87.6 | 98% | 92.4% | 108% | 99.9% | 91.1% | 98.1% | 101% | 94.3 | 94.7% | 81.8% | 89.6% | 95.6% | 96.6% | 111 | 101%
9 | COc1cc(C(=O)NN=C2c3ccccc3-c3ccccc32)cc(OC)c1OC | 13.9% | 44.4% | 49.1% | 16.7% | 45.1 | -0.172% (active) | 4.99% (active) | 38.1% | 17.6% | 27.2% | 5.22% (active) | 14.2% | 42.4 | 20.9% | 31% | 7.14% (active) | 44.2% | 28.7% | 46.6 | 6.51% (active)
10 | O=C1/C(=C/c2ccc(O)cc2)COc2ccc(O)c(O)c21 | 4.59% (active) | -6.72% (active) | 20.2% | 9.98% (active) | 24.5 | 95.6% | -13.7% (active) | 63.2% | 64.7% | -29.3% (active) | 44.6% | 29.6% | 46.9 | 9.17% (active) | 41.9% | 44.1% | 24.3% | -48.1% (active) | 52.7 | 85.2%
11 | Brc1ccc(Oc2ccc(Nc3ncnc4onc(-c5ccccc5)c34)cc2)cc1 | 92.4% | 103% | 98.3% | 103% | 96.7 | 92.2% | 96.2% | 98% | 98.3% | 103% | 95.5% | 86.7% | 106 | 98.9% | 102% | 92.6% | 88.6% | 94.5% | 97.2 | 110%
12 | CC[C@]1(O)C[C@@H]2CN(CCc3c([nH]c4ccccc34)[C@@](C(=O)OC)(c3cc4c(cc3OC)N(C)[C@H]3[C@@](O)(C(=O)OC)[C@H](OC(=O)CCCBr)[C@]5(CC)C=CCN6CC[C@]43[C@@H]65)C2)C1 | 8.93% (active) | 39.4% | -16.5% (active) | 34.2% | 21.2 | 8.8% (active) | -10.4% (active) | 62% | -11% (active) | 10.5% | 4.86% (active) | 13.2% | 28.8 | 13.5% | 20.1% | -42.8% (active) | 34.8% | 8.02% (active) | 67.3 | 13.6%
13 | COc1ccc(/C=C/C(=O)c2c(C)nc3ccccc3c2/C=C/c2ccccc2)cc1O | 20.9% | 86.3% | 52.7% | 64.1% | 57.7 | 90.8% | 81.7% | 68.7% | 15.9% | 39.1% | 71.6% | 24.9% | 67.3 | 49% | 58.4% | 59.3% | 48.6% | 33% | 75.2 | 66.8%
